From publication PMC4552634, “A New Set of Chemical Starting Points with Plasmodium falciparum Transmission-Blocking Potential for Antimalarial Drug Discovery” (PLoS ONE, 2015) come the findings set out here.

This test concerns P. falciparum stage V gametocytes. More on the design: BacTiter-Glo ATP luminescence viability of purified stage V gametocytes in 384-well plates, per cent inhibition versus DMSO.

Read-outs that look alike come from different tables or passages of the source. Screen size: about 13,000 compounds; about 3,200 (25%) showed an effect of 50% or more. Some of the results follow.

As a reminder, the % Inhibition is the relative decrease from the control value, in per cent. As for `O=C(Nc1ccc(Cl)cc1)c1ccc(CN2CCCN(Cc3cccc(F)c3)CC2)cc1` [TCMDC-136404], the “% Inhibition” value (48 h, 5 µM; inhibitor) was -18.08%.

On to `N#Cc1ccc(CN2CCCN(Cc3cccc(NC(=O)c4ccc(-c5ccccc5)cc4)c3)CC2)cc1` [TCMDC-141838], for which the “% Inhibition” value (48 h, 5 µM; inhibitor) turned out to be 91.89%. `Cc1ccc(CC(C)NC[C@H](O)c2cccc(Cl)c2)cc1` (stereo partly drawn) [TCMDC-131477]: the “% Inhibition” value (48 h, 5 µM, inhibitor) was determined as 11.62%. Turning to `CCOP(=O)(OCC)c1ccc(OC)c(-c2ccc[nH]2)c1` [TCMDC-139023], the “% Inhibition” value (48 h, 5 µM; inhibitor) came out at 22.96%.

As to `COC(=O)/C=C/C(=O)N[C@@H]1CC[C@@]2(O)[C@H]3Cc4ccc(O)c5c4[C@@]2(CCN3CC2CC2)[C@H]1O5` [TCMDC-125875], the “% Inhibition” value (48 h, 5 µM; inhibitor) is 50.91%.

For `C#CCN1CCC2=C(C1)c1c(O)cc(C(C)CCCc3ccc(F)cc3)cc1OC2(C)C` (stereo not drawn) [TCMDC-124277], for the setting “48 h, 5 µM; inhibitor”, the “% Inhibition” value is given as -40.47%. Same read-out and setting: the value for `O=C(/C=C/c1ccc(Cl)c(Cl)c1)NCCCCCN1CCCN(C(=O)Nc2ccc(C(F)(F)F)cc2)CC1` [TCMDC-135757] was 8.096%; that for `Cc1cc(C)c(CC(C)NCC(O)c2cccc(C(F)(F)F)c2)c(C)c1` (stereo not drawn) [TCMDC-131460] was -4.216%. The same measure, in the same setting: the value for `C[C@@H](CC1CCCCC1)NCc1ccccc1O` [TCMDC-140305] was 71.87%; that for `CCN(CC)CCOC(=O)C(OC)(c1ccccc1)c1ccccc1` [TCMDC-131779] was 18.56%. The same measure, in the same setting: the value for `Cc1ccc(CC(C)NCC(O)c2cccc(C(F)(F)F)c2)c(C)c1` (stereo not drawn) [TCMDC-131465] was -0.5645%; that for `CSc1ccc(C[C@@H](C)NC[C@H](O)c2cccc(Cl)c2)cc1` [TCMDC-131507] was 10.96%. On to `CNCCN(C)C(=O)Oc1c(Br)c(C)nc(C)c1-c1ccc(Oc2ccc(OC(F)(F)F)cc2)cc1` [TCMDC-137377], for which the “% Inhibition” value (48 h, 5 µM; inhibitor) was 86.68%. The same measure, in the same setting: the value for `CNCCCN(C)C(=O)Oc1c(Br)c(C)nc(C)c1-c1ccc(Oc2ccc(OC(F)(F)F)cc2)cc1` [TCMDC-132416] was 117.8%.

With `CNCCN(C)C(=O)Oc1c(Cl)c(C)nc(C)c1-c1ccc(Oc2ccc(OC(F)(F)F)cc2)cc1` [TCMDC-137384], the “% Inhibition” value (48 h, 5 µM; inhibitor) is reported as 42.19%.

With `Cc1nc(C)c(-c2ccc(Oc3ccc(OC(F)(F)F)cc3)cc2)c(OC(=O)N(CCNC(C)C)C(C)C)c1Br` [TCMDC-132417], under “48 h, 5 µM; inhibitor”, the “% Inhibition” value is 109%. Same read-out and setting: the value for `COc1ccc(CC(C)NCC(O)c2cccc(Cl)c2)cc1C` (stereo not drawn) [TCMDC-131505] was 13.45%; that for `CCc1ccc(CC(C)NCC(O)c2ccccc2)cc1` (stereo not drawn) [TCMDC-131463] was 17.08%; that for `CN1CC(c2ccc(Cl)c(Cl)c2)OC1=N` (stereo not drawn) [TCMDC-137454] was 1.442%. On to `Cc1ccc(CC(C)NCC(O)c2cccc(C#N)c2)cc1` (stereo not drawn) [TCMDC-131451], for which, for the setting “48 h, 5 µM; inhibitor”, the “% Inhibition” value was 40.18%. Consider `CCC1(C)CC(CCNCc2ccccc2O)(c2ccc(C)cc2)CCO1` (stereo not drawn) [TCMDC-124003], for which the “% Inhibition” value (48 h, 5 µM; inhibitor) worked out at 4.575%. Still for that read-out and setting: the value for `COCCSc1ccc(CC(C)NCC(O)c2cccc(Cl)c2)cc1` (stereo not drawn) [TCMDC-131513] was 22.33%; that for `CCCCCCCCCCS(=O)(=O)N[C@H](COCc1cccc(Oc2ccccc2)c1)COP(=O)(O)OC` [TCMDC-131877] was 13.38%; that for `CC(C)CCN1C(=O)C(NC(=O)Oc2ccccc2)C(=O)N(CC23CC4CC(CC(C4)C2)C3)c2ccccc21` (stereo not drawn) [TCMDC-137160] was -43.48%. For the compound `CCCC(=O)c1c(O)c2ccccc2oc1=O` [TCMDC-123881], where the note is “48 h, 5 µM; inhibitor”, the “% Inhibition” value worked out at 11.83%.

Consider `Cc1ccc(C[C@@H](C)NC[C@H](O)c2cccc(C(F)(F)F)c2)cc1` [TCMDC-131449], for which the “% Inhibition” value (48 h, 5 µM; inhibitor) came out at 8.152%.

`[O-]c1n[n+](C2CCCCC2)no1` [TCMDC-138090]: under “48 h, 5 µM; inhibitor”, the “% Inhibition” value came out at 57.64%. On to `CCOC(C(=O)OCCN(C(C)C)C(C)C)(c1ccccc1)c1ccccc1` [TCMDC-131391], for which, where the note is “48 h, 5 µM; inhibitor”, the “% Inhibition” value is given as -28.65%. `COc1ccc(C[C@@H](C)NC[C@H](O)c2cccc(Cl)c2)cc1F` [TCMDC-131516]: under “48 h, 5 µM, inhibitor”, the “% Inhibition” value turned out to be 9.097%.

In the case of `Oc1cc2c(cc1CN1CCN(Cc3ccccc3)CC1)CCC2` [TCMDC-125104], the “% Inhibition” value (48 h, 5 µM; inhibitor) is 73.14%. Still for that read-out and setting: the value for `Cc1cccc(N2CCN(Cc3cc(Cl)ccc3O)CC2)c1C` [TCMDC-123718] was -35.86%; that for `Cc1ccc(C)c(N2CCN(Cc3ccccc3O)CC2)c1` [TCMDC-123518] was 7.065%; that for `COc1ccc(O)c(CN2CCN(c3cc(C)ccc3C)CC2)c1` [TCMDC-124056] was 6.084%. With `CCN(CC)CCN1C(=O)C(O)(c2ccccc2Cl)c2c1cc(C(N)=O)cc2C(F)(F)F` (stereo not drawn) [TCMDC-133544], the “% Inhibition” value (48 h, 5 µM; inhibitor) was 37.34%. Take `COc1ccc(CC(C)NCC(O)c2cccc(Br)c2)cc1` (stereo not drawn) [TCMDC-131496]: for the setting “48 h, 5 µM; inhibitor”, the “% Inhibition” value was 20.1%. As to `COc1ccc(C[C@@H](C)NC[C@H](O)c2cccc(Cl)c2)cc1F` [TCMDC-131502], the “% Inhibition” value (48 h, 5 µM, inhibitor) worked out at 8.677%. For the compound `CCOC(C(=O)OCC1CCCN(C)C1)(c1ccccc1)c1ccccc1` (stereo not drawn) [TCMDC-131382], the “% Inhibition” value (48 h, 5 µM; inhibitor) was found to be 13.79%.

With `CCCCOC(C(=O)OCC1CCCN1C)(c1ccccc1)c1ccccc1` (stereo not drawn) [TCMDC-131730], under “48 h, 5 µM; inhibitor”, the “% Inhibition” value is given as -23.33%. The same measure, in the same setting: the value for `COC(C(=O)OCCC1CCCN1C)(c1ccccc1)C1CCCCC1` (stereo not drawn) [TCMDC-131374] was 34.4%; that for `COC(C(=O)OCCC1CCCN1C)(c1ccccc1)c1ccccc1` (stereo not drawn) [TCMDC-131780] was 73.28%. Take `CCOC(C(=O)OCC1CCCN1C)(c1ccccc1)c1ccccc1` (stereo not drawn) [TCMDC-131676]: where the note is “48 h, 5 µM; inhibitor”, the “% Inhibition” value was 62.64%. Same read-out and setting: the value for `CCOC(C(=O)OCC1CCCN1C(C)C)(c1ccccc1)c1ccccc1` (stereo not drawn) [TCMDC-131750] was -3.502%; that for `Cc1ccc(CC(C)NCC(O)c2cccc(Br)c2)cc1` (stereo not drawn) [TCMDC-131444] was 5.106%; that for `CCN(CC)CCN1C(=O)C(O)(c2ccccc2Cl)c2c1cc(C#N)cc2C(F)(F)F` (stereo not drawn) [TCMDC-132583] was -22.22%. With `CCCCCC(C)C(C)c1cc(OC(N)=O)c2c(c1)OC(C)(C)C=C2c1ccncc1` (stereo not drawn) [TCMDC-131796], the “% Inhibition” value (48 h, 5 µM; inhibitor) was -24.09%. Same read-out and setting: the value for `O=P(O)(O)Oc1c(Br)cc(Br)cc1-c1cc(Br)cc(Br)c1O` [TCMDC-131736] was 1.085%. With `COc1ccccc1CC(C)NCC(O)c1cccc(Cl)c1` (stereo not drawn) [TCMDC-131497], the “% Inhibition” value (48 h, 5 µM; inhibitor) is -23.86%. Turning to `COc1cc(NCCCNC(=O)c2cn(Cc3ccccc3)c3ccccc23)nc2ccccc12` [TCMDC-140140], the “% Inhibition” value (48 h, 5 µM; inhibitor) came out at 60.42%.
